Data reported in PubChem BioAssay (NCATS).
Results filed as inconclusive are left out. Values without a mark were called inactive. The source made the active and inactive calls. The call rests on the fitted dose curve; in most records, active means well fitted curve in the direction sought with a large enough effect; inconclusive means small, poorly fitted or top-dose-only effect, or another doubt; inactive means no such curve, though single readings can be large; an effect the other way counts as inactive or inconclusive.

test: Primary redox qHTS assay for identification of artifact compounds. (AID 1845223); settings: Amplex Red/HRP redox cycling with DTT, fluorescence; series mostly up to 53.8 µM; redox activity (% of DA3003): at the top concentration;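 further: 0% = DMSO and 100% = reference compound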
In short: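 Amplex Red (25 uM) and HRP (250 mU/mL) in HBSS, with compounds for 15 min, then 250 uM DTT for 30 min, room temperature, dark. Fluorescence 525/598 nm read; normalized to DMSO and 10 uM DA3003; Hill fit.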

Row | SMILES | redox activity (% of DA3003)
1 | COc1ccccc1[C@H](c1cccc2ccccc12)[C@@](C)(C#N)C(=O)N1CCC(c2cccc(C(F)(F)F)c2)CC1 | -3.33%
2 | O=C(Nc1ccc(F)c(C(F)(F)F)c1)Nc1nnc(-c2ccncc2)s1 | -3.41%
3 | CC(C)OC(=O)C1=CN(C(=O)c2ccc(F)c(F)c2)CC(C)(C)c2c1[nH]c1ccccc21 | -6.18%
4 | Cc1cc(Nc2nc(N[C@@H](C)c3ncc(F)cn3)ncc2Cl)n[nH]1 | -5.75%

test: Quantitative High-Throughput drug screen in 47 multiple myeloma cell lines against the NCATS MIPE library collection: FR4_PLB cell viability assay (AID 1918924; further: nearly all actives have a fitted effect of over 35% in size; further: potency means the concentration at half of the fitted maximal effect;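 on viability (% of DMSO control): 100% = DMSO-treated cells and 0% = wells with media only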); settings: FR4_PLB myeloma cells viability, CellTiter-Glo ATP, 48 h; series mostly up to 45.8 µM; viability (% of DMSO control): at the top concentration
In short: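 Inhibition of cell viability is measured here. Each line was plated at 500 cells per well, treated with MIPE 4.0 drugs, kept 48 hours at 37C, then assayed for ATP content by CellTiter-Glo luminescence.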

Row | SMILES | Potency | viability (% of DMSO control)
5 | CC(C)(N)C(=O)N[C@H](COCc1ccccc1)C(=O)N1CCC2(CC1)CN(S(C)(=O)=O)c1ccccc12 | 16.6 µM (active) | –
6 | COc1ccc(CC2=NN3C([C@@H](CCc4ccccc4)[C@@H](C)O)=NC(C)C3C(=O)N2)cc1OC (stereo partly drawn) | – | 114%
7 | O=C(NOC[C@H](O)CO)c1ccc(F)c(F)c1Nc1ccc(I)cc1F | – | 101%
8 | CCc1cc(Nc2nccc(-c3c(-c4ccc(OC)c(C(=O)Nc5c(F)cccc5F)c4)nc4ccccn34)n2)c(OC)cc1N1CCC(N2CCN(S(C)(=O)=O)CC2)CC1 | 20.9 µM (active) | –
9 | CNC(=O)c1ccc(N2C(=S)N(c3ccc(C#N)c(C(F)(F)F)c3)C(=O)C2(C)C)cc1F | – | 108%
10 | COc1cc2nccc(Oc3ccc(NC(=O)NC4CC4)c(Cl)c3)c2cc1C(N)=O | 23.5 µM (active) | –
11 | Cc1cnc(Nc2ccc(OCCN3CCCC3)cc2)nc1Nc1cccc(S(=O)(=O)NC(C)(C)C)c1 | – | 118%
12 | COc1cc(Nc2ncc3c(n2)-c2ccc(Cl)cc2C(c2c(F)cccc2OC)=NC3)ccc1C(=O)O | – | 70.5%
13 | CC[C@H](Nc1ncnc2nc[nH]c12)c1nc2cccc(F)c2c(=O)n1-c1ccccc1 | 20.9 µM (active) | –
14 | CS(=O)(=O)c1ccc(C(=O)Nc2ccc(Cl)c(-c3ccccn3)c2)c(Cl)c1 | – | 107%
15 | CNCc1ccc(-c2[nH]c3cc(F)cc4c3c2CCNC4=O)cc1 | – | 93.7%
16 | Clc1ccc(Nc2nnc(Cc3ccncc3)c3ccccc23)cc1 | – | 109%
17 | CC[C@@H](C)[C@H](NC(=O)[C@H](CC1CCCCC1)NC(=O)c1ccno1)C(=O)N1CCC2(CCc3ccccc32)CC1 | 13.2 µM (active) | –
18 | COc1nc(-c2ccc3c(c2)OCO3)n(-c2ccc(NC(=O)CSc3ccccc3)cc2)n1 | – | 107%
